Measurements as given in PubChem BioAssay (EPA / NIEHS).
Records with an inconclusive call do not appear. Activity calls are given as the source filed them. The calls were made as follows: active = hit-call score of the fitted dose curve at least 0.9, where 1 is the maximum; inconclusive = response in the unintended direction; inactive = score below 0.9.

Target: Glycogen synthase kinase-3 beta (Homo sapiens) (UniProt P49841)
Assay: NVS_ENZ_hGSK3b: NovaScreen (NVS) Enzymatic Assay for human Glycogen Synthase Kinase-3 beta (GSK3b) (AID 2283165)
Description: NVS_ENZ_hGSK3b is a biochemical, single-readout assay that uses extracted gene-proteins in a cell-free assay. Measurements were taken 1 hour after chemical dosing in a 384-well plate.NVS_ENZ_hGSK3b is one of one assay component(s) measured or calculated from the NVS_ENZ_hGSK3b assay. It is designed to make measurements of enzyme activity, a form of enzyme reporter, as detected with fluorescence intensity signals by Fluorescence and electrophoretic mobility shift technology.Data from the assay component NVS_ENZ_hGSK3b was analyzed into 1 assay endpoint. This assay endpoint, NVS_ENZ_hGSK3b, was analyzed in the positive analysis fitting direction relative to DMSO as the negative control and baseline of activity. Using a type of enzyme reporter, loss-of-signal activity can be used to understand changes in the enzymatic activity as they relate to the gene GSK3B. Furthermore, this assay endpoint can be referred to as a primary readout, because this assay has produced multiple assay endpoints where this one serves a enzymatic activity function. To generalize the intended target to other relatable targets, this assay endpoint is annotated to the kinase intended target family, where the subfamily is serine/threonine kinase.
Binding assays used specific radioligands (tritiated, iodinated) with non-radioactive competitive displacement ligands in agonist or antagonist protocols (as indicated) and various reference compounds and inhibitors to titrate specific binding to receptors and transporters. Most enzyme assays (CYPs, kinases, phosphatases, proteases, HDACs) used recombinant protein and specific substrates (fluorescence mostly, some colorimetric and radioactive) and inhibitors, followed by a biochemical separation of substrate and product. All assays for the biochemical HTS were initially run in duplicate at a single concentration (10 uM for CYP450 assays and 25 uM for all others). Assay-chemical combinations meeting a pre-defined threshold (e.g., 30% inhibition and other criteria defined below) were then run in singleton concentration-response format with maximum concentration of 20 uM for CYPs and 50 uM for all others. Each assay was run with positive and negative controls, and concurrent controls on every plate. The follow-up (secondary) screen tested active chemical-pairs in concentration series, as well as a few additional assays not tested in the primary screen, some selected negative inactives, and several cases re-run in the concentration series for confirmatory purposes.

Sequence of Glycogen synthase kinase-3 beta (Homo sapiens) (P49841 whole entry, looked up): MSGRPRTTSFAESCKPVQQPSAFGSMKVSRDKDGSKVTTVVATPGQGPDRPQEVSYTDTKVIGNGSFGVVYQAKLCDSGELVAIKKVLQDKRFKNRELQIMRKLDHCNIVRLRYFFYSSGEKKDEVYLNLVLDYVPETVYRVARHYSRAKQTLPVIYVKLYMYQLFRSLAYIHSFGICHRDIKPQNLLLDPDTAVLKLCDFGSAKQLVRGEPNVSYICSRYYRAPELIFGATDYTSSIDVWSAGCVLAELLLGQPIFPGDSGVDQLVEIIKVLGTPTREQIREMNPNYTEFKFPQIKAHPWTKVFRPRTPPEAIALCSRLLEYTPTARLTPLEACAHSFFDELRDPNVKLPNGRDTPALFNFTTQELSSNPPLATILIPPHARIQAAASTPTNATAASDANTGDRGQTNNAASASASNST

outcome, inactive:
CCc1cc(C2=C(C(=O)O)N(c3ccccc3C(F)(F)F)S(=O)(=O)c3ccccc32)cc2c1OCO2, COC(=O)CCCC(=O)OC, O=NO, Oc1ccc(O)cc1, O=C(O)CN(CC(=O)O)CC(=O)O, C/C=C/c1ccc(OC)cc1, CCOCCOCCO, Nc1nc(=S)c2[nH]cnc2[nH]1, C=CCc1ccc(OC)c(OC)c1, S=c1[nH]c2ccccc2s1, CC(C)c1cccc(C(C)C)c1NC(=O)NS(=O)(=O)c1cc(C(C)(C)O)co1, COc1ccc(OC(F)(F)F)cc1CN[C@H]1CCCN[C@H]1c1ccccc1, O=C(Oc1ccccc1)c1cccc(C(=O)Oc2ccccc2)c1, CC1(C)C(=O)NC(=O)N1CO, NC1CCCCC1, CCCC(=O)O, c1ccc2occc2c1, Cc1occc(=O)c1O, O=C1OC(c2ccc(O)cc2)(c2ccc(O)cc2)c2ccccc21, CN(C)C(=O)NC1(c2ccccc2)CCN(CCC[C@]2(c3ccc(Cl)c(Cl)c3)CCCN(C(=O)c3ccccc3)C2)CC1
